This note sets out measurements from PubChem BioAssay (EPA / NIEHS).

Read-out in assay [1]: Monokine induced gamma interferon (MIG), CXCL9 (gene 4283)
In words: BSK_KF3CT_MIG: BioMAP Diversity Plus: KF3CT Assay for Monokine induced gamma interferon (MIG) Biomarker Activity (AID 2284248). The note with it: primary human keratinocytes with fibroblasts. The gist of the method: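 MIG in dosed human skin co-cultures was measured by ELISA at 24 h, relative to DMSO.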

Read-out in assay [2]: Collagen I, COL1A1 (gene 1277)
Kind of assay: BSK_hDFCGF_CollagenI: BioMAP Diversity Plus: hDFCGF Assay for Collagen I Biomarker Activity (AID 2284250). The note with it: primary human foreskin fibroblasts. The gist of the method: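 Primary human foreskin fibroblasts (hDFCGF system) exposed to chemical for 24 h; Collagen I measured by ELISA. Activity fitted in the positive direction relative to DMSO baseline, with SRB total-protein staining in parallel cultures for overt cytotoxicity.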

Read-out in assay [3]: Interferon-inducible T-cell alpha chemoattractant (ITAC), CXCL11 (gene 6373)
Kind of assay: BSK_hDFCGF_ITAC: BioMAP Diversity Plus: hDFCGF Assay for Interferon-inducible T-cell alpha chemoattractant (ITAC) Biomarker Activity (AID 2284251). To be noted: primary human foreskin fibroblasts. The gist of the method: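 Fibroblasts (human foreskin, primary) are treated with chemical, cultured 24 h, then assayed for I-TAC by ELISA. Overt toxicity is checked in parallel cultures by sulforhodamine B staining of total protein at the same time point.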

Read-out in assay [4]: Plasminogen activator inhibitor-1 (PAI1), SERPINE1 (gene 5054)
In words: BSK_KF3CT_PAI1: BioMAP Diversity Plus: KF3CT Assay for Plasminogen activator inhibitor-1 (PAI1) Biomarker Activity (AID 2284252). The note with it: primary human keratinocytes with fibroblasts. In short, it runs like this: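 Human primary keratinocyte/foreskin fibroblast co-culture was dosed with compound and sampled at 24 h. PAI-1 was quantified by ELISA, with activity fitted in the positive direction relative to DMSO vehicle as baseline.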

Read-out in assay [5]: Interleukin-8 (IL8), CXCL8 (gene 3576)
In words: BSK_KF3CT_IL8: BioMAP Diversity Plus: KF3CT Assay for Interleukin-8 (IL8) Biomarker Activity (AID 2284254). To be noted: primary human keratinocytes with fibroblasts. The gist of the method: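 Using parallel SRB-stained cultures to flag overt toxicity, the study quantified IL-8 by ELISA in human keratinocyte–foreskin fibroblast co-cultures 24 h after dosing, with DMSO as negative control and baseline.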

Read-out in assay [6]: Intercellular Adhesion Molecule 1 (ICAM1), ICAM1 (gene 3383)
Kind of assay: BSK_BE3C_ICAM1: BioMAP Diversity Plus: BE3C Assay for Intercellular Adhesion Molecule 1 (ICAM1) Biomarker Activity (AID 2284278).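 On outcome: cell-surface ICAM-1 protein level quantified by ELISA.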 To be noted: primary human bronchial epithelial cells. In short, it runs like this:
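Primary human bronchial epithelial cells were exposed to compound for 24 h, after which cell-surface ICAM-1 was quantified by ELISA. Activity was fitted in the gain-of-signal direction against DMSO as negative control and baseline.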

Read-out in assay [7]: Collagen I, COL1A1 (gene 1277)
Kind of assay: BSK_MyoF_CollagenI: BioMAP Diversity Plus: MyoF Assay for Collagen I Biomarker Activity (AID 2284238). To be noted: primary human lung fibroblasts. The gist of the method:
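Measured by ELISA: Collagen I from human lung fibroblasts 24 h after compound addition, analysed for signal gain with DMSO as baseline; overt toxicity read from SRB staining of parallel cultures at the same time.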

Read-out in assay [8]: Collagen III, COL3A1 (gene 1281)
Kind of assay: BSK_MyoF_CollagenIII: BioMAP Diversity Plus: MyoF Assay for Collagen III Biomarker Activity (AID 2284239). The note with it: primary human lung fibroblasts. In short, it runs like this:
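Multiplexed cell assay in lung fibroblasts, harvested at 24 h post-dose. Collagen III detected by ELISA, with positive-direction fitting relative to DMSO vehicle.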

Read-out in assay [9]: Interleukin 17F (IL17F), IL17F (gene 112744)
Kind of assay: BSK_BT_xIL17F: BioMAP Diversity Plus: BT Assay for Interleukin 17F (IL17F) Biomarker Activity (AID 2284243). The note with it: primary human B cells with PBMC. In short, it runs like this:
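Luminex readout of IL-17F secretion, 24 h; cells: human B cells with PBMC; positive-direction analysis, DMSO control.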

Read-out in assay [10]: Basic fibroblast growth factor (bFGF), FGF2 (gene 2247)
In words: BSK_MyoF_bFGF: BioMAP Diversity Plus: MyoF Assay for Basic fibroblast growth factor (bFGF) Biomarker Activity (AID 2284246). The note with it: primary human lung fibroblasts. In short, it runs like this: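 Human lung fibroblasts were dosed with chemicals and bFGF was quantified by ELISA 24 h later. Activity was fitted in the gain-of-signal direction relative to DMSO as negative control and baseline. Parallel SRB total-protein staining tracked overt cytotoxicity.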

Read-out in assay [11]: Collagen IV, COL4A1 (gene 1282)
In words: BSK_MyoF_CollagenIV: BioMAP Diversity Plus: MyoF Assay for Collagen IV Biomarker Activity (AID 2284247). The note with it: primary human lung fibroblasts. The gist of the method: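 Primary human lung fibroblasts were exposed to test chemicals and sampled 24 h after dosing. Collagen IV levels were measured by ELISA and fitted in the positive direction against DMSO as negative control and baseline.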

Read-out in assay [12]: Plasminogen activator inhibitor-1 (PAI1), SERPINE1 (gene 5054)
In words: BSK_MyoF_PAI1: BioMAP Diversity Plus: MyoF Assay for Plasminogen activator inhibitor-1 (PAI1) Biomarker Activity (AID 2284256).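 Further: PAI-1 protein level measured by ELISA in fibroblast cultures; PAI-1 read 24 h after compound addition.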 The note with it: primary human lung fibroblasts. The gist of the method: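 In this multiplexed primary-cell system, fibroblasts from human lung received compound for 24 h before ELISA detection of PAI-1; overt toxicity was checked by SRB (0.1%, TCA-fixed, 560 nm) in parallel wells.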

Read-out in assay [13]: Interleukin-8 (IL8), CXCL8 (gene 3576)
In words: BSK_MyoF_IL8: BioMAP Diversity Plus: MyoF Assay for Interleukin-8 (IL8) Biomarker Activity (AID 2284261). To be noted: primary human lung fibroblasts. The gist of the method:
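DMSO-normalised, upward-fitted IL-8 ELISA signal; human lung fibroblasts, 24 h chemical treatment.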

Read-out in assay [14]: Decorin, DCN (gene 1634)
In words: BSK_MyoF_Decorin: BioMAP Diversity Plus: MyoF Assay for Decorin Biomarker Activity (AID 2284265). To be noted: primary human lung fibroblasts. In short, it runs like this:
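In this multiplexed fibroblast system, secreted or surface decorin is detected by ELISA one day after dosing, with increases scored against the DMSO vehicle.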

Assay [15] is described as follows: BSK_MyoF_SRB: Viability Assessment in the BioMAP Diversity Plus: MyoF Assay (AID 2284267).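 Further: total protein by SRB absorbance in parallel cultures as cytotoxicity measure; cells assessed 24 h after compound addition.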 The note with it: primary human lung fibroblasts. In short, it runs like this: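 Human lung fibroblasts dosed with chemical and assessed 24 h later for overt cytotoxicity in parallel cultures. Total protein quantified by sulforhodamine B staining (0.1% SRB after 10% TCA fixation), read at 560 nm, analysed in positive direction versus DMSO baseline.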

Read-out in assay [16]: TIMP metallopeptidase inhibitor 1 (TIMP1), TIMP1 (gene 7076)
In words: BSK_MyoF_TIMP1: BioMAP Diversity Plus: MyoF Assay for TIMP metallopeptidase inhibitor 1 (TIMP1) Biomarker Activity (AID 2284269). To be noted: primary human lung fibroblasts. In short, it runs like this: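 ELISA read-out of TIMP-1 from primary human lung fibroblast cultures 24 h after compound dosing; gain of signal relative to DMSO vehicle baseline defines activity.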

Assay [17] in a line: CCTE_Mundy_HCI_Cortical_NOG_BPCount: CCTE's Neurite Outgrowth Assay in rat cortical cells for Branch Point Count, Mundy Lab (AID 2284237). In short, it runs like this: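 Measured 50.33 h after dosing, this morphology endpoint uses rat primary cortical cultures labelled for betaIII-tubulin. Branch points are quantified by high-content imaging, with DMSO as negative control and baseline.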

Assay [18] in a line: CCTE_Mundy_HCI_hNP1_Casp3_7: CCTE's Caspase-Glo 3/7 Assay in human neuroprogenitor cells for Apoptosis, Mundy Lab (AID 2284240). In short, it runs like this:
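Apoptosis is scored by activated caspase-3/7 luminescence in WA09-derived neural progenitor cells, measured 26.5 h after chemical dosing. Values represent gain of signal relative to DMSO vehicle.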

Assay [19] is described as follows: CCTE_Mundy_HCI_hNP1_CellTiter: CCTE's Cell Titer-Glo 2 Assay in human neuroprogenitor cells for Viability, Mundy Lab (AID 2284241; active means hit-call score of the fitted dose curve at least 0.9, where 1 is the maximum;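 on AC50: a hit is a drop in ATP luminescence versus DMSO meaning reduced viability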). In short, it runs like this:
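Human neural progenitor cells (hNP1, WA09-derived) were plated on poly-L-ornithine/laminin and grown 40 to 44 hours at 37 °C, 5% CO2 before chemical addition. Twenty-four hours later, ATP was measured by CellTiter-Glo luminescence; loss of signal versus DMSO indicates reduced viability.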

Assay [20] in a line: CCTE_Mundy_HCI_Cortical_Synap_Neur_Matur_NeuronCount: CCTE's Synaptogenesis and Neurite Maturation Assay in rat cortical cells for Neuron Count, Mundy Lab (AID 2284242; active means hit-call score of the fitted dose curve at least 0.9, where 1 is the maximum). In short, it runs like this:
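Rat primary cortical cells received AraC at DIV 5 to arrest glia, then were dosed with chemicals at DIV 7 through DIV 12. Fixed cells were stained for nuclei, MAP2 and synaptophysin, and neurons were counted by high-content imaging relative to DMSO.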

Several values for one entry are separate records, joined by “and”; a condition that tells them apart may be missing. Identical values can stand only once. Records with an inconclusive call do not appear. Where a structure was tested more than once in an assay, its records may differ in their call. Activity calls are given as the source filed them. How the source made its calls, unless noted: active means hit-call score of the fitted dose curve at least 0.9, where 1 is the maximum; inactive means score below 0.9.

With `C=C[Si](OC(C)=O)(OC(C)=O)OC(C)=O`, the outcome in [1], in [2], in assay [3], in [4], in assay [5] and in [6] was inactive.

As to `c1ccc2c(c1)ccc1ncccc12`, the outcome in [7], in assay [8], in assay [10], in assay [11], in assay [12] and in [13] was inactive. Also, the outcome in assay [14], in [15] and in assay [16] was inactive. Moreover, the AC50 in assay [9] is 20 µM (active).

As for `CCOC(=O)c1ccccc1C(=C1C=C(Br)C(=O)C(Br)=C1)c1cc(Br)c(O)c(Br)c1`, the AC50 in [1] was 4.3 µM (active) and 3.96 µM (active); in assay [2] it was 3.27 µM (active); in [3] it was 4.39 µM (active) and 4.49 µM (active); in assay [4] it was 3.18 µM (active) and 3.06 µM (active); in assay [6] it was 5.49 µM (active) and 5.66 µM (active). In addition, in assay [5], the outcome was inactive.

As for `Nc1ncn([C@@H]2O[C@H](CO)[C@@H](O)[C@H]2O)c(=O)n1`, the molecule was classed as inactive in assay [17], in assay [19] and in assay [20]. Moreover, the AC50 in assay [18] is 5.45 µM (active); in assay [19], 2.78 µM (active).

Regarding `C=CCOCC(O)CCl` (stereo unspecified), the result in assay [7], in assay [8], in [9], in assay [10], in assay [11] and in [12] was inactive. The outcome in assay [13], in assay [14], in assay [15] and in assay [16] was inactive.

For the molecule `CCOc1nc(F)cc2nc(S(=O)(=O)Nc3c(Cl)cccc3C(=O)OC)nn12`, the result in assay [7], in assay [8], in [9], in [10], in assay [11] and in [12] was inactive. Also, the outcome in assay [13], in [14], in [15] and in assay [16] was inactive.

Take `CCO[Si](C)(OCC)OCC`: the outcome in assay [1], in assay [2], in [3], in assay [4], in assay [5] and in assay [6] was inactive.

With `c1ccc(-c2ccccn2)nc1`, the result in assay [7], in assay [8], in [10], in assay [11], in assay [12] and in assay [13] was inactive. The result in assay [14], in assay [15] and in [16] was inactive. For the same molecule, the AC50 in [9] was 27.6 µM (active).

On to `CCCCC(CC)COC(=O)c1ccccc1O` (stereo unspecified), for which the AC50 in [7] was 14.5 µM (active). Moreover, the result in [8], in [9], in [10], in assay [11], in assay [12] and in assay [13] was inactive. The outcome in assay [14], in assay [15] and in assay [16] was inactive.

With `Nc1ccc(N)c(Cl)c1`, the AC50 in assay [1] was 12.3 µM (active); in assay [2], 26.7 µM (active); in [3], 23.4 µM (active) and 22.6 µM (active); in assay [4], 13.1 µM (active) and 26.5 µM (active). Besides, the outcome in [1], in assay [2], in [5] and in assay [6] was inactive.
